Reference: the supplement of paper PMC10849652
Of roughly 7,900 targets only a part is listed; those with a hit were picked by preference. About 0.6% of all pairs of compound and target were hits.

Key:
Test in all cases: log2 fold change, soluble protein after heating vs DMSO (PISA); higher = thermal stabilisation; K562 cells, 10 uM, 30 min; active = over 0.2 and 3.5 SD of the protein, either way, in both replicates (recomputed)
[1] = compound: CS(=O)(=O)c1ccc(-c2cnc(N)c(C(=O)Nc3ccccc3)n2)cc1
Method in brief: (§1)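 K562 cells at 2×10^6 cells/mL were treated for 30 min with 10 μM compound, and aliquots were heated for 3 min over 48°C-58°C before pooling. Extraction used PBS with 0.5% NP-40 at 4°C, and soluble protein was the supernatant after 21,000xg for 90 min, measured by TMTpro 16plex LC-MS/MS with channel sums equalised. Thermal stability values, relative to control samples and from duplicates, are log2 fold changes.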

crizotinib = compound: C[C@@H](Oc1cc(-c2cnn(C3CCNCC3)c2)cnc1N)c1c(Cl)ccc(F)c1Cl [crizotinib]
Method in brief: as §1

[2] = compound: C[C@@H]1COCCN1C2=NC(=NC(=C2)C3(CC3)S(=O)(=O)C)C4=C5C=CNC5=CC=C4
Method in brief: as §1

gandotinib = compound: Cc1cc(Nc2cc(CN3CCOCC3)c3nc(C)c(Cc4ccc(Cl)cc4F)n3n2)n[nH]1 [gandotinib]
Method in brief: as §1

tozasertib = compound: Cc1cc(Nc2cc(N3CCN(C)CC3)nc(Sc3ccc(NC(=O)C4CC4)cc3)n2)n[nH]1 [tozasertib]
Method in brief: as §1

doramapimod = compound: Cc1ccc(-n2nc(C(C)(C)C)cc2NC(=O)Nc2ccc(OCCN3CCOCC3)c3ccccc23)cc1 [doramapimod]
Method in brief: as §1

ispinesib = compound: Cc1ccc(C(=O)N(CCCN)[C@@H](c2nc3cc(Cl)ccc3c(=O)n2Cc2ccccc2)C(C)C)cc1 [ispinesib]
Method in brief: as §1

bafetinib = compound: Cc1ccc(NC(=O)c2ccc(CN3CC[C@H](N(C)C)C3)c(C(F)(F)F)c2)cc1Nc1nccc(-c2cncnc2)n1 [bafetinib]
Method in brief: as §1

[3] = compound: Cc1cccc(CC(=O)N2CCc3c2ccc(-c2cn(C)c4ncnc(N)c24)c3F)n1
Method in brief: as §1

nilotinib = compound: Cc1cn(-c2cc(NC(=O)c3ccc(C)c(Nc4nccc(-c5cccnc5)n4)c3)cc(C(F)(F)F)c2)cn1 [nilotinib]
Method in brief: as §1

[4] = compound: Cc1nc(Nc2n[nH]c3c2CN(C(=O)N[C@H](CN(C)C)c2ccccc2)C3(C)C)c2sccc2n1
Method in brief: as §1

[5] = compound: Cc1ncc(-c2ccnc(Nc3ccc(S(C)(=O)=O)cc3)n2)n1C(C)C
Method in brief: as §1

[6] = compound: Cn1cc(-c2ccc3nnc(C(F)(F)c4ccc5ncccc5c4)n3n2)cn1
Method in brief: as §1

tipifarnib = compound: Cn1cncc1[C@@](N)(c1ccc(Cl)cc1)c1ccc2c(c1)c(-c1cccc(Cl)c1)cc(=O)n2C [tipifarnib]
Method in brief: as §1

mubritinib = compound: FC(F)(F)c1ccc(/C=C/c2nc(COc3ccc(CCCCn4ccnn4)cc3)co2)cc1 [mubritinib]
Method in brief: as §1

duvelisib = compound: C[C@H](Nc1ncnc2nc[nH]c12)c1cc2cccc(Cl)c2c(=O)n1-c1ccccc1 [duvelisib]
Method in brief: as §1

[7] = compound: Cc1cc(SCc2sc(-c3ccc(C(F)(F)F)cc3)nc2C)ccc1OCC(=O)O
Method in brief: as §1

dasatinib = compound: Cc1nc(Nc2ncc(C(=O)Nc3c(C)cccc3Cl)s2)cc(N2CCN(CCO)CC2)n1 [dasatinib]
Method in brief: as §1

[8] = compound: C[C@H](C1=CC=C(C=C1)C(=O)NC2=C3C=CNC3=NC=C2)N
Method in brief: as §1

[9] = compound: Cn1cc(-c2ccc3c(c2)CCN3C(=O)Cc2cccc(C(F)(F)F)c2)c2c(N)ncnc21
Method in brief: as §1

Measured: log2 fold change

ADPRH (UniProt P54922)
UniProt P54922, sequence (P54922 whole entry, looked up): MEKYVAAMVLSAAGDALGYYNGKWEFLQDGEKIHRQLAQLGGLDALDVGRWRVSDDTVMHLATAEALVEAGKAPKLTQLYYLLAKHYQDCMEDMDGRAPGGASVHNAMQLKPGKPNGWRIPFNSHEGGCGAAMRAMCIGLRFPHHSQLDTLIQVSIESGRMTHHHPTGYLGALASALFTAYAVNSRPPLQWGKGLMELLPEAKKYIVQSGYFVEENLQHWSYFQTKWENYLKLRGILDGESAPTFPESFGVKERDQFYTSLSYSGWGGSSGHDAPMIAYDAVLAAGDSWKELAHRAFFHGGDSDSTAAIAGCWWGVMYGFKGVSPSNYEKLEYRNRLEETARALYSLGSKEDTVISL
inactive: [1] 0.123 | crizotinib 0.056 | [2] 0.201 | gandotinib 0.157 | tozasertib -0.033 | doramapimod -0.071 | ispinesib -0.002 | bafetinib 0.082 | [3] -0.29 | nilotinib 0.141 | [4] 0.026 | [5] -0.161 | [6] 0.038 | tipifarnib -0.005 | mubritinib 0.015

APOBEC3G (UniProt Q9HC16)
UniProt Q9HC16, sequence (Q9HC16 whole entry, looked up): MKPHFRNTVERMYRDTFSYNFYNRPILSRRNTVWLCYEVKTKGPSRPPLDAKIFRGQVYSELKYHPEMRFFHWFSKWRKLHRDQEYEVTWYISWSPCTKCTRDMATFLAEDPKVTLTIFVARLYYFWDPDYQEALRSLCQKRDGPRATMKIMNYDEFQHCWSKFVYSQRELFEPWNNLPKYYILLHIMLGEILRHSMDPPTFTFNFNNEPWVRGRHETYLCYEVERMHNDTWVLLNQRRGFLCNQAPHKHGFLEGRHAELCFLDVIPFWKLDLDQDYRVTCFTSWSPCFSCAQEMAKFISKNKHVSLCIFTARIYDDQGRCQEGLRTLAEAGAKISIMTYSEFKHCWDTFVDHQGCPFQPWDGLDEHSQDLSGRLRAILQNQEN
inactive: [1] -0.065 | crizotinib 0.059 | [2] -0.165 | duvelisib -0.189 | tozasertib 0.013 | [7] 0.102 | doramapimod 0.023 | ispinesib -0.01 | bafetinib -0.016 | nilotinib 0.028 | [4] 0.079 | dasatinib 0.075 | [5] 0.028 | [6] -0.042 | tipifarnib -0.012 | mubritinib 0.03

ALKBH4 (UniProt Q9NXW9)
UniProt Q9NXW9, sequence (Q9NXW9 whole entry, looked up): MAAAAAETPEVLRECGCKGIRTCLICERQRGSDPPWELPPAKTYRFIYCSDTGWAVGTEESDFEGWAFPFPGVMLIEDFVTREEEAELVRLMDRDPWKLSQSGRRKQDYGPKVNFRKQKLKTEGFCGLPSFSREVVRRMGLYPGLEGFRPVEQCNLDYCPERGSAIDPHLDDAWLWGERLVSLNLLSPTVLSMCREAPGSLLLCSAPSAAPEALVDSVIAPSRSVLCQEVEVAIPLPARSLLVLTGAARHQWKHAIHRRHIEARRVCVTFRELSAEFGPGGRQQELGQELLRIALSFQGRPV
inactive: [1] 0.082 | crizotinib -0.033 | [2] 0.172 | [8] 0.029 | duvelisib -0.068 | gandotinib -0.084 | tozasertib 0.024 | [7] 0.12 | doramapimod 0.037 | ispinesib -0.109 | bafetinib 0.038 | [3] 0.087 | dasatinib 0 | [9] -0.022 | [6] 0.017 | tipifarnib -0.001 | mubritinib -0.122

AGPAT5 (UniProt Q9NUQ2)
inactive: [1] 0.035 | crizotinib -0.117 | [2] 0.151 | [8] -0.014 | duvelisib 0.065 | gandotinib -0.09 | tozasertib 0.002 | [7] -0.029 | doramapimod 0.001 | ispinesib -0.145 | bafetinib -0.133 | [3] 0.021 | nilotinib 0.008 | [4] 0.04 | dasatinib -0.058 | [5] -0.035 | [9] 0.09 | [6] 0.045 | tipifarnib 0.02 | mubritinib 0.014

AGAP3 isoform 4 (UniProt Q96P47)
UniProt Q96P47, sequence (Q96P47 whole entry, looked up): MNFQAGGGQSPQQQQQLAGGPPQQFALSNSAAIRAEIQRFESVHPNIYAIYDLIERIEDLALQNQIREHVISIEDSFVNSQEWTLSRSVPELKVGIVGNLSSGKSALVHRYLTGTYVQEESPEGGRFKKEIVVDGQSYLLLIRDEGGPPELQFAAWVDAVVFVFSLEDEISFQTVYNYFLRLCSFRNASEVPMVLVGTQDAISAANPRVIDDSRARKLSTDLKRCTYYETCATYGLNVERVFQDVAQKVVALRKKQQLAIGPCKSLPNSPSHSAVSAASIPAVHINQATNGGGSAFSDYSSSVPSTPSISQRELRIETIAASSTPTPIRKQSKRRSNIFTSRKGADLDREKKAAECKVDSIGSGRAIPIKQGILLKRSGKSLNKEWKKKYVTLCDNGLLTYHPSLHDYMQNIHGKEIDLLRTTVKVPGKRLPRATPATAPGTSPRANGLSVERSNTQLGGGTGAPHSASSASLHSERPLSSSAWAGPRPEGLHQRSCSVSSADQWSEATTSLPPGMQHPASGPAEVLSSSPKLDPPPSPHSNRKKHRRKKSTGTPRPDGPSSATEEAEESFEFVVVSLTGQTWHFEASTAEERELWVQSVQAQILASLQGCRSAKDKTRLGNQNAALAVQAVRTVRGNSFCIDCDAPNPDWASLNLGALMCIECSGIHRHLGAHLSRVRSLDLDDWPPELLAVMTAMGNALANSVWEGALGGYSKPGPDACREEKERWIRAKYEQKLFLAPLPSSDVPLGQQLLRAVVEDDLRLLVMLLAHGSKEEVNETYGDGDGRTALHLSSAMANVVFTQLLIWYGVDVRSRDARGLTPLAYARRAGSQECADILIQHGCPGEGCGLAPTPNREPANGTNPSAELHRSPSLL
inactive: [1] -0.041 | crizotinib -0.231 | [2] -0.133 | [8] 0.07 | tozasertib 0.183 | doramapimod 0.125 | ispinesib -0.069 | bafetinib -0.144 | nilotinib 0.138 | [4] -0.016 | [5] -0.049 | [9] -0.077 | [6] -0.082 | tipifarnib -0.012 | mubritinib -0.156

ACP1 (UniProt P24666)
UniProt P24666, sequence (P24666 whole entry, looked up): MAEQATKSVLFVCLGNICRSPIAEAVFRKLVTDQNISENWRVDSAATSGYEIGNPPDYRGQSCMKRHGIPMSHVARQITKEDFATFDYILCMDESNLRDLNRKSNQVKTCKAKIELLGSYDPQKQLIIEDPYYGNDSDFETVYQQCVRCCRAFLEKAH
inactive: [1] 0.077 | crizotinib -0.063 | [2] -0.033 | [8] 0.165 | duvelisib 0.021 | gandotinib -0.083 | tozasertib 0.108 | [7] 0.324 | doramapimod 0.141 | bafetinib 0.041 | [3] 0.013 | nilotinib 0.078 | [4] -0.071 | dasatinib -0.129 | [5] -0.01 | [9] 0.037 | tipifarnib 0.037 | mubritinib 0.035

ATRN (UniProt O75882)
UniProt O75882, sequence (O75882 whole entry, looked up): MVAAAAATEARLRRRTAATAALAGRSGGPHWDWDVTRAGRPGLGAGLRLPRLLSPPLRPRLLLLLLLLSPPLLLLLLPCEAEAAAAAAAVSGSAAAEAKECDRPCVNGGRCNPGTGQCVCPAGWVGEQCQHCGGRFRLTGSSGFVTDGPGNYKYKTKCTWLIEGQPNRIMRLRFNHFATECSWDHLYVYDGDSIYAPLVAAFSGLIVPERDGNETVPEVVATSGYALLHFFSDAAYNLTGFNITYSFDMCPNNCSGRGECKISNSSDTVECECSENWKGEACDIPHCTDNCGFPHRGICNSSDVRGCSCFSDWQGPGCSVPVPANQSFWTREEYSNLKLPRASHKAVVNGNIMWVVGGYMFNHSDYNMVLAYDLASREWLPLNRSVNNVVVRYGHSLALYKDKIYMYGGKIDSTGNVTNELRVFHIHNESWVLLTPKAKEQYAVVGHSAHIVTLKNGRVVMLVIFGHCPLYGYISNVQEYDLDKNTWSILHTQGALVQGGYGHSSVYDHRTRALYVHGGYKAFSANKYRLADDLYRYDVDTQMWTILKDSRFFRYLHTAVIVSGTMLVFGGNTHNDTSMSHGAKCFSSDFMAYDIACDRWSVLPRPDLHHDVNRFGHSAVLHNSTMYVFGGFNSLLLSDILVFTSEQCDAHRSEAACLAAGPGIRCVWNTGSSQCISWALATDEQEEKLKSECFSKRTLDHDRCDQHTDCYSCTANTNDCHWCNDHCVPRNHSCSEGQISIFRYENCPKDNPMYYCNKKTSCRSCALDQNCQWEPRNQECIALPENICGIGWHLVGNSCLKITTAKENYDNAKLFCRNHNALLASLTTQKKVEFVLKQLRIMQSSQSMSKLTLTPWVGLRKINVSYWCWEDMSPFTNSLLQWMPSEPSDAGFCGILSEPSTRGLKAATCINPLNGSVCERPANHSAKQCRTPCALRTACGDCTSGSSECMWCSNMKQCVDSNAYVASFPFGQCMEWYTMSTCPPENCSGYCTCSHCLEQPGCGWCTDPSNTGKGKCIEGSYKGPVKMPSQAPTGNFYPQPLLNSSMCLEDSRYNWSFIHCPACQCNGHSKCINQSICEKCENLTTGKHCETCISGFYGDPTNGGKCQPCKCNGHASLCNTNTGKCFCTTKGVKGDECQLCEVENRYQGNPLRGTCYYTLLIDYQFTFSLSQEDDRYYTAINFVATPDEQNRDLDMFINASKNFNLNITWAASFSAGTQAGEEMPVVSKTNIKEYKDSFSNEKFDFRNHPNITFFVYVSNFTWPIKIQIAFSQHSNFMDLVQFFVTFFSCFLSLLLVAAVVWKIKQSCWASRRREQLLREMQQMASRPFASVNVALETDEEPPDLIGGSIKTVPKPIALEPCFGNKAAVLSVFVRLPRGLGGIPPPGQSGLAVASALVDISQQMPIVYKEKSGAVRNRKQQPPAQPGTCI
inactive: [1] -0.049 | crizotinib 0.01 | [2] 0.116 | [8] 0.087 | duvelisib -0.028 | gandotinib -0.002 | tozasertib -0.003 | [7] 0.071 | doramapimod -0.238 | bafetinib -0.006 | [3] 0.004 | nilotinib 0.027 | [4] -0.055 | dasatinib -0.047 | [5] 0 | [9] 0.097 | tipifarnib 0.048 | mubritinib -0.027

ACAD9 (UniProt Q9H845)
UniProt Q9H845, sequence (Q9H845 whole entry, looked up): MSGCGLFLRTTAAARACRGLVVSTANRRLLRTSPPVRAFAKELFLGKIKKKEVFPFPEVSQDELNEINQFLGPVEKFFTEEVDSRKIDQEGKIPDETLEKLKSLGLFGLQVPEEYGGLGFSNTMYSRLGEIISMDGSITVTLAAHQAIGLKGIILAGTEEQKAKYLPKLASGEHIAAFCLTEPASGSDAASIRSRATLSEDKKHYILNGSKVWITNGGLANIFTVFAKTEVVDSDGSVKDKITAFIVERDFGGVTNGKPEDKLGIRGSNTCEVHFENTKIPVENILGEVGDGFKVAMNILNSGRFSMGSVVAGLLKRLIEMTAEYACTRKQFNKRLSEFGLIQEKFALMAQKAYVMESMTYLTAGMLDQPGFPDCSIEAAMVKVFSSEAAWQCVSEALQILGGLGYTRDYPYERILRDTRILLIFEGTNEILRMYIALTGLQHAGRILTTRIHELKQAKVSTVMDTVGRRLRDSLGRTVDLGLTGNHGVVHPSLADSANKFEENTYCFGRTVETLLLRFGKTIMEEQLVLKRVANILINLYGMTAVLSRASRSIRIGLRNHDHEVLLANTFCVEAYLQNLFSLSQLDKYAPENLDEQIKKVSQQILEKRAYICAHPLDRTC
inactive: [1] 0.01 | crizotinib 0.035 | [2] 0.021 | [8] -0.061 | duvelisib 0.048 | gandotinib -0.03 | tozasertib -0.016 | [7] -0.052 | doramapimod -0.002 | ispinesib 0.059 | bafetinib -0.061 | [3] -0.022 | nilotinib 0 | [4] 0.021 | dasatinib 0.125 | [5] -0.023 | [9] 0.047 | [6] 0.014 | tipifarnib 0.055 | mubritinib 0.067

BRD3 (UniProt Q15059)
UniProt Q15059, sequence (Q15059 whole entry, looked up): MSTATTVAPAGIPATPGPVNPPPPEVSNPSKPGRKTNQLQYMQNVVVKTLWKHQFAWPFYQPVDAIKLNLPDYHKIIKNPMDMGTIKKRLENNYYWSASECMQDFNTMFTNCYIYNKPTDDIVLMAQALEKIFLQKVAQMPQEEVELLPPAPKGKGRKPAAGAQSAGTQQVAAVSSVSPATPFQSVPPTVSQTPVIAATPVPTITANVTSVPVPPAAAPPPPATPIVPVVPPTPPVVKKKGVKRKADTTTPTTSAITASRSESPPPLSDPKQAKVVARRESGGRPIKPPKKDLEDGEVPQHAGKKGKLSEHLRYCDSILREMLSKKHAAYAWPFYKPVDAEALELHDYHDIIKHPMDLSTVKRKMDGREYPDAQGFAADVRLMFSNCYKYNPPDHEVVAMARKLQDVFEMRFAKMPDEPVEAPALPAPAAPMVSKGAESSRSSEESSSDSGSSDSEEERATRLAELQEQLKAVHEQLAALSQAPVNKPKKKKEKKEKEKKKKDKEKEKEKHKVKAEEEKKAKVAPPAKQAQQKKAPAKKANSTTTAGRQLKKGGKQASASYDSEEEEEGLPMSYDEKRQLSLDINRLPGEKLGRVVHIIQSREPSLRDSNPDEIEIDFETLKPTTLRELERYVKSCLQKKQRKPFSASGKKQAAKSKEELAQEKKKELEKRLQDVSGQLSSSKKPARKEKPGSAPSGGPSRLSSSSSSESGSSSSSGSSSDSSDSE
inactive: [1] 0.117 | crizotinib 0.109 | [8] -0.02 | duvelisib 0.193 | gandotinib -0.081 | tozasertib -0.027 | [7] -0.037 | doramapimod -0.083 | ispinesib -0.03 | bafetinib -0.152 | [3] -0.002 | nilotinib -0.088 | [4] -0.031 | dasatinib -0.319 | [5] -0.138 | [9] -0.05 | [6] 0.086 | tipifarnib -0.126 | mubritinib 0.047
